Assay results: PubChem BioAssay AID2625 (National Center for Advancing Translational Sciences (NCATS), 2010)
Inconclusive results are not listed. The source made the active and inactive calls. The call rests on the fitted dose curve; in most records, active means well fitted curve in the direction sought with a large enough effect; inconclusive means small, poorly fitted or top-dose-only effect, or effect the other way, or another doubt; inactive means no such curve, though single readings can be large or run the other way.

Molecular target: Pyruvate kinase PKLR (Homo sapiens) (UniProt P30613)
Assay: Secondary LDH Assay for Activators of Human Liver Pyruvate Kinase: for Probe SAR
Details: purified hPK-L, LDH-coupled NADH fluorescence kinetic; series mostly up to 58.2 µM
Source text: NIH Chemical Genomics Center [NCGC]
Matthew G. Vander Heiden, M.D., Ph.D. [Harvard Medical School, 77 Avenue Louis Pasteur, Boston, MA 02115]
Human pyruvate kinase liver (hPK-L)enzyme was supplied as a highly purified (>95% pure) preparation from Harvard Medical School and a secondary assay was used to evaluate compounds. This assay couples the formation of pyruvate from hPK-R using lactate dehydrogenase (LDH) and NADH. The depletion of NADH is followed in a fluorescent-based kinetic assay that follows the formation of pyruvate to lactate, as catalyzed LDH. Pyruvate kinase substrates, PEP and ADP, were present in the assay at 0.1 mM and 4 mM respectively. In this kinetic assay initial rates were determined by following the fluorescence of NADH depletion.
NCGC Assay Protocol Summary:
Three uL of substrate mix (final concentration, 50 mM Tris-Cl pH 8.0, 200 mM KCl, 15 mM MgCl2, 0.1 mM PEP, 4.0 mM ADP, and 0.2 mM NADH) was dispensed into black-solid 1536 well plates. 23 nL of compounds were delivered by a pin tool and 1 uL of enzyme mix (final concentrations, 10 nM hPK-L and 1 uM of LDH) was added. Plates were immediately placed in ViewLux (Perkin Elmer) and NADH fluorescence was determined at 30 second exposure intervals for between 3 and 6 minutes. Data were normalized to the uninhibited and EC100 activation using known activators such as fructose-bis-phosphate.

Sequence of Pyruvate kinase PKLR (Homo sapiens) (P30613 whole entry, looked up): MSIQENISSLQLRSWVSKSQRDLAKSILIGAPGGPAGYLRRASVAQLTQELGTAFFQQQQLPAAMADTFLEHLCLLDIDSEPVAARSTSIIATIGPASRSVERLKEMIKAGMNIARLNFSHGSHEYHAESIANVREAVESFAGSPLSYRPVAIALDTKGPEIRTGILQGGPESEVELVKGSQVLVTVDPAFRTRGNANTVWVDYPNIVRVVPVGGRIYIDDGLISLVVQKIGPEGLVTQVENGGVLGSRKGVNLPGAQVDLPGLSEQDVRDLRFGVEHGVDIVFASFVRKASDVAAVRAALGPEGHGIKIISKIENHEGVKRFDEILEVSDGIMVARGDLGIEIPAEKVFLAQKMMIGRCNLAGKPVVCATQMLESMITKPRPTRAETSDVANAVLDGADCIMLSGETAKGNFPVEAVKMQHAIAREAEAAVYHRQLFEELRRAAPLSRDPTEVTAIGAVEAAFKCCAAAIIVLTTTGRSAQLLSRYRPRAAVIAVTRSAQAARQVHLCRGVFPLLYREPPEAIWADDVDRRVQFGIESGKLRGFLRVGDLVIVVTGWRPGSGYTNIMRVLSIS

outcome, inactive:
CC(=O)N1CCc2cc(S(=O)(=O)Nc3ccc(C)c(C)c3)ccc21
O=C1c2ccccc2C(=O)N1Cc1ccccc1
Cc1ccc(NS(=O)(=O)c2ccc3c(c2)CCC(=O)N3)cc1C
O=C1c2ccccc2C(=O)N1c1ccccc1O
O=C1c2ccccc2C(=O)N1Cc1ccncc1
N#Cc1cccc(NS(=O)(=O)c2ccc3c(c2)CCC(=O)N3)c1
Nc1cccc(S(=O)(=O)N2CCCN(S(=O)(=O)c3ccc4c(c3)OCCO4)CC2)c1
O=C1CCc2cc(S(=O)(=O)Nc3cccc(-c4ccccc4)c3)ccc2N1
CNc1cccc(S(=O)(=O)N2CCCN(S(=O)(=O)c3ccc4c(c3)OCCO4)CC2)c1
Cc1ccc(NS(=O)(=O)c2cc3c(cc2C)NC(=O)CO3)cc1C
O=C1CCc2cc(S(=O)(=O)Nc3cccc(Br)c3)ccc2N1
Cc1ccc(NS(=O)(=O)c2ccc3c(c2)n(C)c(=O)n3C)cc1C
O=C1CCc2cc(S(=O)(=O)Nc3ccc(Cl)cc3)ccc2N1
O=C1CCc2cc(S(=O)(=O)Nc3cccc(Oc4ccccc4)c3)ccc2N1
COc1cccc(Cn2ncc3c4sc(SC)cc4n(C)c3c2=O)c1
O=S1(=O)N=C(Oc2cccc(Cl)c2)c2ccccc21
Cc1ccc(OC2=NS(=O)(=O)c3ccccc32)cc1
Cc1ccc(NS(=O)(=O)c2cccc(F)c2)cc1C
Cc1ccc(NS(=O)(=O)c2ccc3c(ccn3C)c2)cc1C
O=C1c2ccccc2C(=O)N1c1cccc(=O)[nH]1
Cc1ccc(NS(=O)(=O)c2cc3c(cc2N(C)C)NC(=O)CC3)cc1C
Cc1ccc(NS(=O)(=O)c2ccc3c(c2)CCC(C)(C)O3)cc1C
CC(=O)Nc1cccc(S(=O)(=O)Nc2ccc(C)c(C)c2)c1
Cc1ccc(N2C(=O)c3ccccc3C2=O)c(C)c1
O=C1c2ccccc2C(=O)N1c1cccc(O)c1
Cc1ccc(NS(=O)(=O)c2cc3c(cc2F)NC(=O)CC3)cc1Cl
O=C1c2ccccc2C(=O)N1c1cccnc1
O=C1c2ccccc2C(=O)N1c1ccc(O)cc1
O=C1CCc2cc([S+](=O)([O-])Nc3ccc(N[S+](=O)([O-])c4ccc5c(c4)CCC(=O)N5)cc3)ccc2N1
O=C1c2ccccc2C(=O)N1c1cccc2ccncc12
O=C1c2ccccc2C(=O)N1Cc1cccnc1
Cc1ccc(NS(=O)(=O)c2ccc3c(c2)NC(=O)CO3)cc1C
O=C1CCc2cc(S(=O)(=O)Nc3ccc(Cl)c(Cl)c3)c(F)cc2N1
O=C1c2ccccc2C(=O)N1c1cnc2ccccc2c1
CC(=O)Nc1ccc(S(=O)(=O)Nc2ccc(C)c(C)c2)cc1
Cc1ccc2nc(-c3ccc(C)o3)c(NC3CCCC3)n2c1
Cc1ccc(NS(=O)(=O)c2ccc3c(c2)CC(=O)N3)cc1C
O=C1c2ccccc2C(=O)N1c1cncc2ccccc12
O=C1CCc2cc(S(=O)(=O)Nc3ccccc3-c3ccccc3)ccc2N1
COc1ccc(OC2=NS(=O)(=O)c3ccccc32)cc1
